Inconclusive results are not listed. Active and inactive are the calls of the source. The call rests on the fitted dose curve; in most records, active means well fitted cell-killing curve with a large enough effect; inconclusive means small, poorly fitted or top-dose-only effect, or effect the other way; inactive means no such curve, though single readings can be large or run the other way.
Potency means the concentration at half of the fitted maximal effect.

This assay is described as follows: Quantitative High-Throughput drug screen in 47 multiple myeloma cell lines against the NCATS MIPE library collection: JJN3_DSMZ cell viability assay (AID 1918966; further: nearly all actives have a fitted effect of over 50% in size). The settings on record: JJN3 myeloma cells viability, CellTiter-Glo ATP, 48 h; series mostly up to 45.8 µM. An outline of the steps: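 Inhibition of cell viability is measured here. Each line was plated at 500 cells per well, treated with MIPE 4.0 drugs, kept 48 hours at 37C, then assayed for ATP content by CellTiter-Glo luminescence.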
Background: ATP-based viability assays read luminescence as a measure of living cells.
In the case of `COCC1(CO)C(=O)C2CCN1CC2` (stereo unspecified), the Potency was 0.59 µM (active).
Next, `CCNC(=O)C[C@@H]1N=C(c2ccc(Cl)cc2)c2cc(OC)ccc2-n2c(C)nnc21`: 0.148 µM (active).
On to `CN1CCN(c2ccc([N+](=O)[O-])c3no[n+]([O-])c23)CC1`, for which the Potency is 18.7 µM (active).
As for `CCc1c(C(=O)C(N)=O)c2c(OCC(=O)O)cccc2n1Cc1ccccc1`, the entry is “inactive”.
Turning to `Cc1ccccc1-n1c(Cn2ncc3c(N)ncnc32)nc2cccc(C)c2c1=O`, the Potency result was “inactive”.
Turning to `O=[N+]([O-])c1ncc[nH]1`, the Potency result is “inactive”.
Next, `CC1=C(O)C(=O)C=C2C1=CC=C1[C@@]2(C)CC[C@@]2(C)[C@@H]3C[C@](C)(C(=O)O)CC[C@]3(C)CC[C@]12C`: 0.743 µM (active); `CC(C)N[C@@H]1CCn2c(=O)[nH]c3cccc(c32)[C@@H]1O`: 9.35 µM (active); `CC[C@@]1(O)C(=O)OCc2c1cc1n(c2=O)Cc2cc3ccccc3nc2-1`: 0.743 µM (active).
In the case of `CC[C@@H]1[C@@H](C)O[C@@](O)([C@@H](C)[C@H](O)[C@H](C)[C@H]2OC(=O)C=CC=C[C@@H](C)[C@@H]([C@@H](C)[C@@H](O)[C@H](C)[C@@]3(O)C[C@H](O[C@H]4C[C@H](O)[C@H](O)[C@H](C)O4)[C@H](CC)[C@@H](C)O3)OC(=O)C=CC=C[C@@H]2C)C[C@H]1O[C@H]1C[C@H](O)[C@H](O)[C@H](C)O1`, the Potency was 0.833 µM (active).
As to `COc1ccc2c(c[n+](C)c3c4cc5c(cc4ccc23)OCO5)c1OC`, the Potency was 2.64 µM (active).
As to `C[C@@H]1CC[C@@]2(OC1)O[C@H]1C[C@H]3[C@@H]4CC=C5C[C@@H](O[C@@H]6O[C@H](CO)[C@@H](O[C@@H]7O[C@@H](C)[C@H](O)[C@@H](O)[C@@H]7O)[C@H](O)[C@@H]6O[C@@H]6O[C@@H](C)[C@H](O)[C@@H](O)[C@@H]6O)CC[C@]5(C)[C@@H]4CC[C@]3(C)[C@@H]1[C@H]2C`, the Potency was 2.35 µM (active).
Regarding `C1=C2CCCN[C@H]2[C@@H]2C[C@H]1[C@@H]1CCCCN1C2`, the Potency result is “inactive”.
As for `Cc1c(C(=O)Nc2cccc(C(F)(F)F)c2)cc(-c2ccccc2)n1CCCN1CCOCC1`, the figure is 16.6 µM (active); as for `COc1cc2cc(c1Cl)N(C)C(=O)C[C@H](OC(=O)C(C)C)[C@]1(C)O[C@H]1[C@H](C)[C@@H]1C[C@@](O)(NC(=O)O1)[C@H](OC)C=CC=C(C)C2`, “inactive”.
Turning to `O=S(=O)(CC1CS1)c1ccc(Oc2ccccc2)cc1` (stereo unspecified), the Potency was 11.8 µM (active).
`CCCC[N+]1(C)[C@H]2CC(OC(=O)[C@H](CO)c3ccccc3)C[C@H]1[C@H]1O[C@H]12` (stereo partly specified): the Potency entry is “inactive”.
For the compound `O=c1[nH]c2ccc(Cl)cc2c(N[C@@H]2CN3CCC2CC3)c1-c1nc2ccccc2[nH]1`, the Potency was 1.05 µM (active).
Next, `CCN1CCN(C(=O)Cc2ccc(Nc3ncc(F)c(Nc4ccc(C(=O)Nc5ccccc5Cl)cc4)n3)cc2)CC1`: 7.43 µM (active); `CCOP(=O)(OCC)C(C)NC(=O)N(CCCl)N=O` (stereo unspecified): “inactive”; `Cc1ccccc1-n1c(Cn2cnc3c(N)ncnc32)nc2cccc(C)c2c1=O`: 0.833 µM (active).
In the case of `CC(C)N(CCNC(=O)CN1CCCC1=O)C(C)C`, the Potency entry was “inactive”.
Next, `CC(C)[C@]12O[C@@H]1[C@@H]1O[C@]13[C@]1(O[C@H]1C[C@@H]1C4=C(CC[C@@]13C)C(=O)OC4)[C@H]2O`: “inactive”; `CCCCCC[C@H]1C(=O)O[C@H](C)[C@H](NC(=O)c2cccc(NC=O)c2O)C(=O)O[C@@H](C)[C@@H]1OC(=O)CC(C)C`: 0.296 µM (active); `CN(C)[C@@H]1C(=O)C(C(N)=O)=C(O)[C@@]2(O)C(=O)C3=C(O)c4c(O)cccc4[C@@](C)(O)[C@H]3[C@H](O)[C@@H]12`: 9.35 µM (active).
Turning to `CC(C)(O)C=CC(=O)[C@](C)(O)[C@H]1[C@H](O)C[C@]2(C)[C@@H]3CC=C4[C@@H](C=C(O)C(=O)C4(C)C)[C@]3(C)C(=O)C[C@@]12C`, the Potency was 0.0372 µM (active).

Source of the values: PubChem BioAssay (NCATS).
